From PubChem BioAssay (NCATS)
Records with an inconclusive call do not appear. Values without a mark were called inactive. Calls of active or inactive are those of the source. Calls follow the shape of the dose curve; as a rule, active = well fitted activation curve with a large enough effect; inconclusive = small, poorly fitted or top-dose-only effect; inactive = no such curve, though single readings can be large or run the other way.

Target: Cellular tumor antigen p53 (Homo sapiens) (UniProt P04637)
Sequence (P04637 whole entry, looked up): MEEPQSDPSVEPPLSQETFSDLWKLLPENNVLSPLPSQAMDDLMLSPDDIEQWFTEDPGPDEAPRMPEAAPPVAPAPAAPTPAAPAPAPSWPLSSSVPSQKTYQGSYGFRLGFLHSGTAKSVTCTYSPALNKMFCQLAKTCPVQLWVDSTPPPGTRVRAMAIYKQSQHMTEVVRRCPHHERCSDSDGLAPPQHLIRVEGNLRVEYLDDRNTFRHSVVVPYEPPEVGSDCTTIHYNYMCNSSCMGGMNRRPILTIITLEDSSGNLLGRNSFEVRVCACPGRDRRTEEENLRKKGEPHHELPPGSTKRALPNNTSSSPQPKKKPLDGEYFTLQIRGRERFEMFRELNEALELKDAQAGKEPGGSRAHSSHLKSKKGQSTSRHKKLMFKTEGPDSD
Experiment: Primary qHTS for small molecule compounds that upregulate eGFP-tagged delta133p53alpha (in N-terminal) cells. (AID 2060322); also: nearly all actives have a fitted effect of over 75% in size;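 as to activation: series mostly up to about 56 µM; 0% = DMSO vehicle and 100% = reference activator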
Conditions: NCI-H358 eGFP-delta133p53alpha fluorescence, 24 h; activation: hits give high values
How it was run: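 NCI-H358 cells pre-induced 24 h with 10 ng/ml doxycycline for eGFP-delta133p53alpha, plated dox-free and exposed 24 h at 37C to titrated compounds. Fixed, Hoechst-stained; gated GFP peak intensity by laser scanning cytometry, normalized to DMSO (0%) and 57.5 uM 5-azacytidine (100%).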
Potency is read from the fitted curve at half-maximal effect.

Compound | activation [%] | Potency
COc1ccc2c(c1)CN(C)CC2c1ccc(Cl)c(Cl)c1 (stereo not drawn) | 10.8 | 
Nc1ccccc1 | -8.47 | 
CC[N+]1(C)CCCC(OC(=O)C(O)(c2ccccc2)c2ccccc2)C1 (stereo not drawn) | 8.47 | 
CCCN(CCC)C(=O)Cc1c(-c2ccc(Cl)cc2)nc2ccc(Cl)cn12 | 29.3 | 
C#CC(O)(C=CCl)CC (stereo not drawn) | 19.8 | 
NP(N)(=O)NC(=O)c1ccc(F)cc1 | -15.1 | 
COP(=S)(OC)Oc1ccc(S(=O)(=O)N(C)C)cc1 | 5.86 | 
CC(=O)C1CCOC1=O (stereo not drawn) | -9.21 | 
c1ccc(CN2CCNCC2)cc1 | 15.3 | 
C=CC[C@]1(O)CC[C@H]2[C@@H]3CCC4=CC(=O)CCC4=C3C=C[C@@]21C | -4.18 | 
C[C@]12CCC(=O)C=C1CC[C@@H]1[C@H]3CC[C@](C)(O)[C@@]3(C)CC[C@@H]12 |  | 50.9 µM (active)
C[N+](C)(C)CCOC(=O)C(O)(c1ccccc1)c1ccccc1 | 16.4 | 
O=[N+]([O-])c1cc([As](=O)(O)O)ccc1O | 9.21 | 
COC1CC(=C(c2cccs2)c2cccs2)C[N+](C)(C)C1 (stereo not drawn) | -5.86 | 
C[C@]12CC[C@H]3[C@@H](CCC4=CC(=O)CC[C@@H]43)[C@@H]1CC[C@@H]2O | -0.837 | 
Fc1cc(Br)ccc1CBr | -29.9 | 
O=C(Nc1ccc(Br)cc1)c1cc(Br)cc(Br)c1O | 29.9 | 
CN1C(=O)CN=C(c2ccccc2)c2cc([N+](=O)[O-])ccc21 | -19.8 | 
